The results in this text go back to the antibiotic and cytotoxicity screens of Wong et al. (2023).

Hit rate of the full screen: of about 39,000 compounds, about 3,300 (8.5%) were called active. The list comes from a sample in which actives are over-represented; it also holds similar structures and randomly drawn compounds.

The subject of the assay is HepG2. Briefly: cytotoxicity call (relative viability < 0.9). The note with it: 10 µM.
As for `COc1ccc(CN(C)C[C@@H]2OCCCC[C@@H](C)Oc3ccc(NC(=O)Nc4cccc5ccccc45)cc3C(=O)N([C@@H](C)CO)C[C@H]2C)cc1`, the cytotoxicity call is “active”. The result for `C[C@@H]1CCCCO[C@H](CN(C)C(=O)Cc2ccccc2)[C@H](C)CN([C@@H](C)CO)C(=O)c2cc(NC(=O)c3ccccc3)ccc2O1` reads “inactive”.

Take `C[C@H](CO)N1C[C@H](C)[C@@H](CN(C)S(=O)(=O)c2cn(C)cn2)Oc2cc(C#Cc3ccc(F)cc3)ccc2S1(=O)=O`: the cytotoxicity call was “inactive”. Then `CC1c2cccc(O)c2C(=O)C2=C(O)C3(O)C(=O)C(C(N)=O)=C(O)C(N(C)C)C3C(O)C21.Cl` (centres undefined), with “inactive”. The result for `C[C@H](CO)N1C[C@H](C)[C@@H](CN(C)S(=O)(=O)c2ccccc2)OCCCC[C@H](C)Oc2ccc(NC(=O)NC3CCCCC3)cc2C1=O` reads “inactive”. The result for `O=C1O[C@H](c2ccccc2)[C@H](c2ccccc2)N2[C@H]1[C@@H](C(=O)NC[C@@H](O)c1ccccc1)[C@]1(C(=O)Nc3ccc(C#CC4(O)CCCCCC4)cc31)[C@H]2c1ccccc1OCCO` reads “inactive”; that for `CN(C)CCCNC(=O)C[C@@H]1CC[C@H](NS(=O)(=O)c2ccccc2)[C@H](CO)O1`, “inactive”.

As for `C[C@@H]1CCCCO[C@H](CN(C)Cc2ccc(C(F)(F)F)cc2)[C@@H](C)CN([C@H](C)CO)C(=O)c2cc(NC(=O)NC3CCCCC3)ccc2O1`, the cytotoxicity call was “active”. Then `C[C@H]1CN([C@@H](C)CO)C(=O)c2cccc(NC(=O)Nc3ccc(F)cc3)c2O[C@H]1CN(C)CC1CCCCC1`, with “inactive”. The result for `CCS(=O)(=O)N1CCNCC1` reads “inactive”; that for `C[C@@H]1CCCCO[C@H](CN(C)CC2CC2)[C@H](C)CN([C@@H](C)CO)C(=O)c2cc(NC(=O)Nc3ccc(C(F)(F)F)cc3)ccc2O1`, “active”; that for `Clc1ccc(COC(Cn2ccnc2)c2ccc(Cl)cc2Cl)c(Cl)c1.O=[N+]([O-])O` (centres undefined), “inactive”. The result for `C[C@@H]1CCCCO[C@@H](CN(C)S(=O)(=O)c2cn(C)cn2)[C@H](C)CN([C@@H](C)CO)C(=O)c2cc(NC(=O)Nc3cccc4ccccc34)ccc2O1` reads “inactive”; that for `COc1ccccc1CN1C(=O)c2ccccc2[C@](Cc2ccccc2I)(C(=O)O)[C@@H]1c1ccc(CO)cc1`, “inactive”. Turning to `CO[C@@H]1[C@@H](O[C@@H]2O[C@H](C)[C@@H](O[C@H]3C[C@@](C)(O)[C@@H](OC(=O)CC(C)C)[C@H](C)O3)[C@H](N(C)C)[C@H]2O)[C@@H](CC=O)C[C@@H](C)[C@@H](O)/C=C/C=C/CC(C)OC(=O)C[C@H]1OC(C)=O` (some centres undefined), the cytotoxicity call is “active”. The result for `CCCNC(=O)N1C[C@@H](O)COC[C@H]2O[C@@H](CC(=O)NCCCN3CCOCC3)CC[C@@H]21` reads “inactive”; that for `CC1CCC2(C(=O)O)CCC3(C)C(=CCC4C5(C)CCC(O)C(C)(C)C5CCC43C)C2C1C` (centres undefined), “active”.

Regarding `CCO/C(O)=C1/C(=O)CN(C)C1=O`, the cytotoxicity call is “inactive”. The result for `COCC(=O)N1C[C@H](C)[C@H](OC)CN(C)C(=O)c2cc(NC(=O)c3ccc(F)cc3)ccc2OC[C@@H]1C` reads “inactive”. Then `COc1cccc(S(=O)(=O)N2C[C@@H](O)COC[C@@H]3O[C@H](CC(=O)NCCCN4CCOCC4)CC[C@H]32)c1`, with “inactive”. Turning to `Nc1nnc(C(F)(F)F)[nH]1`, the cytotoxicity call was “inactive”. Then `O=C1N(Cc2ccccc2)Cc2ccccc2C[C@]12N=C(c1ccc(OCCCO)cc1)O[C@@H]2c1ccccc1`, with “inactive”; and `COc1ccc(C#Cc2cnc3c(c2)C(=O)N([C@H](C)CO)C[C@H](C)[C@@H](CN(C)C(=O)CN(C)C)O3)cc1`, with “inactive”; and `C[C@H]1CN([C@@H](C)CO)C(=O)Cc2cc(NS(C)(=O)=O)ccc2O[C@H]1CN(C)Cc1ccc(C(=O)O)cc1`, with “inactive”. As to `C/C=C(/C)C(=O)O[C@@H]1[C@H](OC(C)=O)[C@]2(CO)[C@H](O)C[C@]3(C)C(=CC[C@H]4[C@@]5(C)CC[C@H](O[C@@H]6O[C@H](C(=O)O)[C@@H](O[C@@H]7O[C@H](CO)[C@@H](O)[C@H](O)[C@H]7O)[C@H](O)[C@H]6O[C@@H]6O[C@H](CO)[C@@H](O)[C@H](O)[C@H]6O)[C@](C)(CO)[C@@H]5CC[C@]43C)[C@@H]2CC1(C)C`, the cytotoxicity call is “inactive”. As to `COc1ccccc1CNC(=O)C[C@@H]1C[C@@H]2c3cc(NC(=O)NC4CCCC4)ccc3O[C@@H]2[C@@H](CO)O1`, the cytotoxicity call was “inactive”. The result for `C=CCC[C@H](Cc1ccc(F)cc1)C(=O)O[C@H](CNC(=O)[C@@H](CC=C)CC(=O)N[C@@H](CO)Cc1ccccc1)c1ccccc1` reads “inactive”. Then `C[C@H](CO)N1C[C@H](C)[C@@H](CN(C)Cc2ccc(C(F)(F)F)cc2)Oc2ccc(NC(=O)CCCCCC(=O)Nc3ccccc3N)cc2C1=O`, with “inactive”; and `C[C@@H]1CCCCO[C@H](CN(C)C(=O)CCC(F)(F)F)[C@H](C)CN([C@@H](C)CO)C(=O)c2cc(NS(=O)(=O)c3ccccc3)ccc2O1`, with “inactive”.

As for `COC(=O)[C@H]1C[C@@]2(C(=O)O)C[C@](C(=O)O)(C[C@@H](C(=O)OC)C2=O)C1=O`, the cytotoxicity call was “inactive”. On to `CCC(=O)N[C@H]1CC[C@H](CC(=O)OC)O[C@@H]1CO`, for which the cytotoxicity call was “inactive”.

Consider `CC(C)[C@@H](CC[C@@H](C)[C@H]1CC[C@H]2[C@@H]3[C@H](O)C[C@H]4C[C@@H](NCCCNCCCCNCCCN)CC[C@]4(C)[C@H]3CC[C@]12C)OS(=O)(=O)O`, for which the cytotoxicity call is “active”. Then `CC(C)CC(=O)N[C@H](C(=O)N[C@H](C(=O)N[C@@H](CC(C)C)[C@@H](O)CC(=O)N[C@@H](C)C(=O)N[C@@H](CC(C)C)[C@@H](O)CC(=O)O)C(C)C)C(C)C`, with “inactive”; and `C[C@H]1O[C@@H](O[C@H]2[C@@H](O)C[C@H](O[C@H]3[C@@H](O)C[C@H](O[C@H]4CC[C@@]5(C)[C@H](CC[C@@H]6[C@@H]5C[C@@H](O)[C@@]5(C)[C@@H](C7=CC(=O)OC7)CC[C@]65O)C4)O[C@@H]3C)O[C@@H]2C)C[C@H](O)[C@@H]1O`, with “active”; and `CN1CCN(C(=O)C[C@H]2CC[C@H]3[C@@H](COC[C@H](O)CN3C(=O)C3CCOCC3)O2)CC1`, with “inactive”.
